# From ChEMBL document CHEMBL4513216, “Probing the Open Global Health Chemical Diversity Library for Multistage-Active Starting Points for Next-Generation Antimalarials” (ACS Infect Dis, 2020)
# Hit rate of the full screen: of about 69,000 compounds, about 8,600 (12%) showed an effect of 50% or more. Only a selection was taken, and strong results are over-represented in it overall.
# Test system: Plasmodium berghei
# Assay: Screen against P. berghei liver stage (PbLuc), transformed with Luciferase, at 10uM
# Format: functional, HepG2
# Conditions: tested at 10 uM
row,Compound,INHIBITION
1,CCCn1nnnc1CN(CC)CC1COc2ccccc2O1 (stereo not given),45.9%
2,O=C(NCCn1ccnc1)N1CCN(Cc2ccsc2)CC1,19.5%
3,Fc1ccc(C(CNc2ccncn2)N2CCCCC2)cc1 (stereo not given),5.03%
4,Cc1oc(C(=O)Nc2ccccc2F)cc1S(N)(=O)=O,17.5%
5,CCNc1cc2c(nn1)CCN(C(=O)Cc1c(C)nn(C)c1C)C2,15.5%
6,CCN(CC1COc2ccccc2O1)C(=O)C1=NN(C)C(=O)CC1 (stereo not given),50.8%
7,COc1ccc2oc(-c3cn(C)nc3C)c(O)c(=O)c2c1,8.49%
8,COc1cnc(CSc2nnc(C)s2)cc1OCC(=O)NC1CCCC1,43.3%
9,CCc1nnc(Nc2cccc(C3CCN(C(=O)CO)CC3)n2)s1,11.1%
10,CC(C)c1ccc(/C=C/CC(=O)NC2CCS(=O)(=O)CC2)cc1,71.2%
11,CN(C)C(=O)N1C[C@H]2CC[C@@H](C1)N(C/C=C/c1ccc(F)cc1)C2,-27.7%
12,Cc1ccc(N2CCC3(CC2)CC(OCC(C)C)C3)nn1,31.2%
13,c1ccc(-n2ccc(CN3CCCC3Cn3cccn3)n2)cc1 (stereo not given),36.4%
14,CC1COCCN1C(=O)Nc1cnc2c(cnn2C(C)C)c1 (stereo not given),-27.9%
15,CC(=O)NCCNC(=O)c1cccc(Cn2nc(C)cc2C)c1,-18.9%
16,Cc1ncsc1C(=O)N1CCN(CCC(C)C)CC1,53.7%
17,COCC(=O)N1CCCC1c1nccnc1Nc1nc(C)cs1 (stereo not given),39.7%
18,COCCn1cc(NC(=O)NC(C)CCc2ccccc2)ccc1=O (stereo not given),28.7%
19,NC(c1ccccc1)c1ccc(OC(F)F)cc1 (stereo not given),29.3%
20,CC(C)(Oc1ccc(F)cc1)C(=O)NCc1ccco1,-0.797%
21,Cc1ccc(CN2CCN(Cc3nccn3C)[C@H]3CS(=O)(=O)C[C@H]32)o1,24.9%
22,CC(C)Cn1ncc(C(=O)O)c1C1CC1,14.3%

row,Compound,INHIBITION
1,Cc1ccc(S(=O)(=O)NC[C@H]2OC[C@@H](NCc3cccs3)[C@@H]2O)cc1,52.5%
2,CCOc1ccc(CCCC(=O)N2CC[C@H](NC(C)=O)C2)cc1C,16%
3,Cc1nn(C)cc1-c1cc(C(F)(F)F)nc(NC2CCCCC2)n1,58.9%
4,CCc1nc(CN(C)C2CCN(Cc3nc(C4CC4)no3)C2)no1 (stereo not given),-31.6%
5,Cc1ccc2c(c1)OC(C)CN2C(=O)Cc1ccc(C)nc1 (stereo not given),59.1%
6,Cc1nccn1C1CCCN(C(=O)c2cnc[nH]2)C1 (stereo not given),-9.37%
7,CCN1CC(C(=O)NCc2ccc3c(c2)nc(C)n3C)CCC1=O (stereo not given),11.9%
8,Cc1cc(=O)n2ncnc2n1CC(O)c1ccccc1 (stereo not given),62.9%
9,c1coc(CN2CCC3(CC2)COC(COCC2CC2)C3)c1 (stereo not given),-28.2%
10,c1cc(CN2CCc3c(nnn3CC3CC3)C2COCC2CC2)co1 (stereo not given),27.4%
11,CC(C)c1noc(CCCC(=O)N2CCN(Cc3ccsc3)CC2)n1,21.5%
12,O=C(Nc1ccccn1)c1nc(N2CCCC2)ncc1Cl,-4.48%
13,Cc1n[nH]c(C)c1CCC(=O)N[C@@H]1CCC[C@@H](Oc2ccccc2)[C@@H]1O,-18.8%
14,CN(Cc1ccc(-n2cccn2)cc1)C(=O)CCC(F)(F)F,35.1%
15,Cc1ccc(OCC2CCCN(C(=O)Cn3ccccc3=O)C2)cc1 (stereo not given),18.5%
16,Cn1c(CN2CCOCC2)nnc1C1CCCN(C(=O)CCC2CC2)C1 (stereo not given),8.51%
17,O=C(NCCCN1CCOCC1)c1ccc(-n2ccc3ccccc32)s1,29.3%
18,Cc1cnc(CN(C)Cc2cc3c(cc2OC(F)F)OCO3)o1,60%
19,CC(C)CNC(=O)c1ccc2c(=O)n(-c3ccccc3)cnc2c1,60.9%
20,CN1C(=O)CC2(CCN(S(=O)(=O)N(C)C)CC2)c2ccccc21,27.5%
21,O=C(NCCc1nnc2n1CCC2)NCC1(c2cccc(F)c2)CC1,-36.3%
22,O=C(CCNC(=O)c1ccoc1)Nc1ccccc1F,21.9%

row,Compound,INHIBITION
1,CCn1cc(-c2cc(C(=O)N3CCOCC3)c3cc(Cl)ccc3n2)cn1,12.9%
2,O=C(c1ccc(N2CCOCC2)nc1)N1CCCC(n2cccn2)C1 (stereo not given),31.3%
3,Cc1nnc(CN(Cc2ccc3c(c2)OCO3)C2CCC(C)CC2)o1 (stereo not given),-45.9%
4,COc1ccc2c(c1)C(=O)NC1(CC2)CCN(Cc2ccccc2)C1 (stereo not given),41.3%
5,CCN1CCC(NC(=O)CN2CCc3c(nc(C4CC4)n3C)C2)CC1,24.8%
6,COc1ccc(-c2cnc(NC(C)=O)[nH]2)cc1,56%
7,O=C(Nc1ccccc1F)C1CN(C(=O)c2ccc3c(c2)OCO3)C1,46.1%
8,c1ccc(-c2nnc(C3CCCN(CC4CCCCC4)C3)o2)nc1 (stereo not given),7.52%
9,COCCN(CCOC)Cc1nc2c(cnn2C)c(=O)[nH]1,27.8%
10,Cc1cncc(C(=O)N2CCCC(O)(CO)C2)c1 (stereo not given),15.1%
11,CC(=O)N1CCCC(c2ncncc2-c2ccncc2)C1 (stereo not given),26.8%
12,Cc1ccccc1N1CCCN(C(=O)CCc2nncn2C)CC1,49.3%
13,CC(C)(C)NC(=O)CN1CCNCC1,-30%
14,COc1ccc(CNC(Cc2ccsc2)c2ccc(C)cn2)c(OC)c1 (stereo not given),68.4%
15,CN(C)C(=O)N1CCCC(C(=O)N(C)CCCc2cnn(C)c2)C1 (stereo not given),47.7%
16,N#Cc1ccc(CN2C(=O)c3ccccc3CS2(=O)=O)cc1,-9.35%
17,CN(C)c1ccc(CNC(=O)Nc2ccc(S(=O)(=O)C(F)F)cc2)cc1,-3.99%
18,Cc1ncsc1-c1nnc(C2CCN(Cc3ccccc3F)CC2)o1,59%
19,CC(NC(=O)NCCCc1n[nH]c(N)c1C#N)c1ccc(Cl)cc1 (stereo not given),7.08%
20,CCc1nn(C)c2[nH]nc(NC(=O)c3cccnc3OC)c12,43.1%
21,Cc1nnc(C(NS(=O)(=O)c2cc(C)c(F)cc2F)C(C)C)[nH]1 (stereo not given),38.9%
22,COCCN(C/C=C/c1ccccc1)Cc1nccs1,-12.6%

row,Compound,INHIBITION
1,COc1ccc(-c2noc(C(N)CCSC)n2)cc1OC (stereo not given),46.6%
2,CC(C)CN(CC(O)c1ccccc1)C(=O)Nc1nccs1 (stereo not given),-10.9%
3,CC(=O)NCC(=O)N1Cc2c(-c3cccc(C)c3)nc(N)nc2C1C (stereo not given),34%
4,CCc1cnc(C)nc1NC1CC(=O)N(CC)C1 (stereo not given),14.9%
5,COCCC(=O)N1CCCC2(CCCN2Cc2ccccc2F)C1 (stereo not given),19.5%
6,Fc1cnc(N2CCCn3c(nnc3Cn3ccnc3)C2)nc1,-68%
7,CS(=O)(=O)NC[C@H]1OC[C@H]2CN(Cc3ccsc3)CC[C@H]21,-24.1%
8,Cc1noc(CN2CCN(C(=O)N(C)C)CC2)n1,23.5%
9,Cc1cc(C)n(C2CN(CC(=O)N(C)Cc3ccsc3)C2)n1,75.7%
10,CC(C)N1CCC(c2nc3ccc(-c4ccnn4C)cn3n2)CC1,8.52%
11,Cn1ncc(N2CCC(CNC3CC(C)(C)CC(C)(C)C3)C2)cc1=O (stereo not given),72.3%
12,N#Cc1cccc(CN2CCO[C@@H]3CNC[C@@H]32)c1,16.9%
13,COCC(=O)N1CCC2(CCCN(Cc3ccc(Cl)cc3)CC2)CC1,17.6%
14,Cc1cnc2[nH]c(C(F)(F)F)c(CN3CCSCC3)c2c1,21.1%
15,CCOc1ccnc(N2CCN(C(=O)CCc3ccncc3)CC2)n1,-17%
16,CC(C)N(C)Cc1cnc2n1CCN(C(=O)Cc1ccsc1)C2,-13%
17,Cc1ccc(CN(C)C(=O)CN2CCCC2c2cnn(C)c2)cc1 (stereo not given),-1.79%
18,c1ccc(C[C@H]2CN(Cc3nccs3)CC[C@H]2OCC2CC2)cc1,50%
19,Cc1nsc(N2CCN(CC(=O)N(C3CC3)C(C)C3CC3)CC2)n1 (stereo not given),22.6%
20,O=C1N(CC2CC2)CCC12CCN(CC1CC1)CC2,21.7%
21,O=C(c1ccc2occc2c1)N1CCC(C(=O)O)(n2cccn2)CC1,60%
22,CN1[C@@H]2CC[C@H]1CN(C(=O)CCc1csc(N)n1)CC2,50.3%

row,Compound,INHIBITION
1,Cc1cc(N2CC(c3n[nH]c4nccnc34)C2)ncn1,18.3%
2,CC(C)c1cc(N2CCC(NS(C)(=O)=O)CC2)n2nccc2n1,61.2%
3,CN1CCN(c2nsc(-c3cccnc3)c2C#N)CC1,62.3%
4,COC(=O)CN1CCSC(c2ccccc2)C1 (stereo not given),48.2%
5,Cc1nc(CN2CCc3ncnc(-c4ccc(F)cc4)c3CC2)cs1,15.4%
6,COCCN1CC[C@H]2CN(c3cc(OC)ncn3)C[C@@H]2C1=O,54.1%
7,CS(=O)(=O)NCCC(=O)Nc1cnn(-c2ccccc2Cl)c1,7.08%
8,COc1ccc(C(=O)N2CCOCC2c2[nH]ncc2C)cc1F (stereo not given),3.75%
9,c1cc(CNCC2OCCc3cn(CC4CC4)nc32)cs1 (stereo not given),20.9%
10,O=C(CN1CCc2c(ncn2C2CC2)C1)NC1CCOCC1,5.7%
11,CN(C)C(=O)CC1CC2(CCN(Cc3ccoc3)CC2)c2ccccc21 (stereo not given),-6.23%
12,CC(C)(C)CC(=O)NS(=O)(=O)c1ccc(F)cc1C(F)(F)F,-15.5%
13,CN(C)S(=O)(=O)N1CCC2(CC1)CC(OCC1CC1)CO2 (stereo not given),28.2%
14,CC(C)(C)OC(=O)N1CCN(C(=O)CCn2cccn2)CC1,38.05%
15,CCc1nnc(C2Cc3ccccc3CN2Cc2nc(C3CC3)no2)o1 (stereo not given),60.9%
16,OCC1(Cc2ccc(Cl)cc2)CCN(Cc2ccccc2O)CC1,14.6%
17,Cc1ncccc1NC(=O)[C@H]1C[C@@H]2CCN(Cc3ccsc3)C[C@H]2O1,75.4%
18,Cc1cccc(CNc2n[nH]c(C)n2)c1,33.1%
19,Cc1cc(C(=O)N2C[C@@H]3CC[C@H]2CN(Cc2ccccn2)C3)nc(C)n1,4.59%
20,CC(C)N1CCC(C(=O)N2CCN(c3cccc(C(=O)O)c3)CC2)CC1,43.9%
21,CN(Cc1ccc(N2CCOCC2)cc1)Cc1noc(C(C)(C)C)n1,-8.51%
22,Cc1cc(CNC(=O)CCc2c(C)nc3cc(O)nn3c2C)no1,15.5%
